# Out of some 300,000 compounds screened, about 3,700 (1.2%) were called active. Not shown: some 20% with an inconclusive outcome. The sample holds actives, similar compounds and a random draw of the others, so the mix is not that of the screen. Unmarked numbers belong to inactive results. Calls follow the shape of the full dose curve; tested in HEK293 cells.
# Experiment: qHTS for Inhibitors of binding or entry into cells for Lassa Virus; also: nearly all actives have a fitted effect of over 50% in size
# Settings: Lassa virus pseudotype entry inhibition, cell reporter; series mostly up to 37.9 µM; activity change, negative = inhibition: at the top concentration
# % is scaled to controls: 0 for no effect and ±100 for the full control effect; potency is read from the fitted curve at half-maximal effect.
SMILES,"activity change, negative = inhibition",Potency
COC(=O)c1sccc1NC(=O)CC1C(=O)NCCN1C(=O)Nc1ccc(F)cc1F (configuration not stated),8.52% [at 46.1 µM],
CCC1([N+](=O)[O-])COC(c2ccc(C(C)C)cc2)OC1 (configuration not stated),0.913% [at 46.1 µM],
COc1ccc(OC)c(Cc2cnc3nc(N)nc(N)c3c2C)c1,,0.251 µM (active)
Cc1ccc2nc(NC(=O)C3CSC4(C)CCC(=O)N34)sc2c1 (configuration not stated),16.4%,
Cc1cccc(NC(=O)c2cccc(S(=O)(=O)N3CCCC3)c2)n1,12.1%,
COc1ccc(-c2cc(C(=O)N(C)Cc3ccccc3)c3ccccc3n2)cc1,,10 µM (active)
CCNC(=O)CCc1nc(-c2ccc(C(C)(C)C)cc2)no1,,11.2 µM (active)
O=C(COc1cccnc1[N+](=O)[O-])Nc1ccc(Cl)cc1F,-13.2% [at 46.1 µM],
C=C(C)COc1ccc(-c2n[nH]c(C)c2-c2ccccc2OC)c(O)c1,,7.08 µM (active)
Cc1cc(C)nc(N/N=C/c2c(CO)cnc(C)c2O)n1,-18.4% [at 46.1 µM],
COC(=O)c1cnn(-c2ccc(C(=O)Nc3ccc(OC(F)(F)F)cc3)cc2)c1N,8.84% [at 46.1 µM],
C/C(=N\NC(=S)NCc1ccccc1)c1ccc(Cl)cc1,,5.8 µM (active)
NS(=O)(=O)c1ccc(N=Nc2c(=O)[nH]c3ccc4[nH]cccc4c23)cc1,,0.628 µM (active)
O=C(Nc1ccc2nc(SCCOc3ccccc3)sc2c1)c1ccco1,6.39% [at 46.1 µM],
O=C(Nc1c(Br)cc2c(c1Br)Cc1cc([N+](=O)[O-])ccc1-2)C(Cl)Cl,-2.9% [at 46.1 µM],
O=C(CN(Cc1ccccc1)C(=O)CCC(=O)Nc1ccccn1)NCCc1ccccc1,-18.6%,
CC1C(=O)N(Cc2cn(Cc3ccco3)nn2)CCS(=O)(=O)N1Cc1ccc(-c2cccc(CO)c2)cc1 (configuration not stated),11.4% [at 46.1 µM],
Oc1cc2c(cc1O)CN(C(=S)NCCc1ccc(Cl)cc1)CCC2,,11.6 µM (active)
O=C(CSc1nc2ccccc2c(=O)n1CCCO)N1CCc2ccccc21,-14.5%,
COc1cccc(-c2nc(S(=O)(=O)c3ccc(C)cc3)c(NCc3ccccc3)o2)c1,,10 µM (active)
CCOC(=O)Nc1ccc(NC(=O)OCC)cc1,-15.4%,
O=C(NC1CC(=O)N(c2ccccc2)C1)c1ccco1 (configuration not stated),0.379% [at 46.1 µM],
CS(=O)(=O)Nc1ccc(C2=NN(S(C)(=O)=O)C(c3cccs3)C2)cc1 (configuration not stated),-10.6%,
Fc1ccc(-n2ncc3c(Nc4ccc(Oc5ccccc5)cc4)ncnc32)cc1,27% [at 46.1 µM],
CN(C)CCCNC(=S)NCc1ccc(Cl)cc1,4.48%,
Cc1cc2occ(CC(=O)NNC(=O)c3ccccc3F)c2cc1C,24% [at 46.1 µM],

SMILES,"activity change, negative = inhibition",Potency
COc1ccc(C(=O)N2CCN(c3ccc(C(C)=O)cc3F)CC2)cc1S(=O)(=O)NC1CC1,-10.2%,
Cc1nn(-c2ccc(N3CCCCC3)nn2)c(C)c1CCC(=O)NCc1ccc(F)cc1,-18.5% [at 46.1 µM],
CS(=O)(=O)N(CC(=O)N1CCc2ccccc2C1)c1ccc(Br)cc1,-2.02%,
CCOC(=O)C1=C(NC(=S)NC(=O)c2ccccc2)c2ccccc2CC1(C)C,,1.41 µM (active)
COc1cc(C(c2c(NC(=O)c3ccco3)sc(C)c2C)N2CCOCC2)cc(OC)c1OC (configuration not stated),-2.37%,
O=C(NNc1nc(N2CCCC2)nc(N2CCCC2)n1)c1ccccc1,15.5%,
O=C(c1cc(COc2cccc(C(F)(F)F)c2)on1)N1CCSCC1,-13%,
CC(C)(CNC(=O)c1ccc(Cl)c(S(=O)(=O)N2CCc3ccccc3C2)c1)N1CCOCC1,,11.2 µM (active)
Oc1[nH]c2ccccc2c1N=Nc1c(F)c(F)c(F)c(F)c1F,13.9%,
CCOC(=O)N1CCN(C(=O)COc2ccc(Br)cc2)CC1,-5.12%,
CSCCC(NS(=O)(=O)c1ccc(C)cc1)C(=O)N(C)CC(=O)Nc1ccccc1Br (configuration not stated),-7.64%,
CC1=CC(C)(C)Nc2ccc(OC(=O)CN3C(=O)C4CCCCC4C3=O)cc21 (configuration not stated),-6.89%,
CCNC(=O)CCc1nc(-c2ccc(C)cc2)no1,24.1%,
CC(=O)NC1(c2ccc(F)cc2)CCN(C(=O)c2c(F)cccc2F)CC1,-8.6%,
CC1CN(C(=S)SCC(=O)c2ccccc2)CC(C)O1 (configuration not stated),3.79%,
Cc1cc(C)c(C)c(S(=O)(=O)Nc2cccnc2)c1C,-11.1%,
CC(C)(CNC(=O)Cc1ccc(Cl)cc1Cl)N1CCOCC1,12.5% [at 46.1 µM],
OCc1ccc(-c2ccccc2)c(-c2ccccc2)c1,27.3% [at 46.1 µM],
Cn1nnnc1SCC(=O)N1CCN(C(c2ccccc2)c2ccccc2)CC1,0.563%,
Oc1ccc(Cl)cc1/C=N/c1nc2ccccc2[nH]1,-23.6% [at 14.3 µM],
COc1ccc(CC(=O)NC(C)c2ccc(Cl)c(Cl)c2)cc1S(=O)(=O)N1CCOCC1 (configuration not stated),-29.7%,
COC(=O)c1cc(C(=O)NC(C)C2CC3CCC2C3)cc([N+](=O)[O-])c1 (configuration not stated),1.88%,
CC(=O)Nc1ccc(S(=O)(=O)NCC(=O)OCC(=O)c2ccc[nH]2)cc1,-0.036%,
CC(=O)Nc1cccc(/C(C)=N/NC(=O)c2ccccc2Cl)c1,1.02%,
Cc1ccc(Oc2ccc(N)cc2)cc1,21.7%,
Cc1cc(C2=NNC(=Nc3ccc(S(=O)(=O)N4CCOCC4)cc3)SC2)c(C)n1CC1CCCO1 (configuration not stated),0.163% [at 46.1 µM],

# Reference: PubChem BioAssay AID540256 (National Center for Advancing Translational Sciences (NCATS), 2011)
